# Results: PubChem BioAssay (NCATS)
# A number with no mark means an inactive call. Inconclusive results are not listed. Entries that show only a call come without a potency. Activity calls are given as the source filed them. Unless noted, calls follow the shape of the dose curve; as a rule, active = well fitted curve in the direction sought with a large enough effect; inconclusive = small, poorly fitted or top-dose-only effect, or another doubt; inactive = no such curve, though single readings can be large; an effect the other way counts as inactive or inconclusive.
# Key:
# [1] = molecular target: Cytochrome P450 3A4 (Homo sapiens) (UniProt P08684); test: qHTS Assay for Activators of Cytochrome P450 3A4 (AID 885); also: nearly all actives have a fitted effect of over 65% in size
# How it was run: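 20nM CYP3A4 + 25uM Luciferin-PPXE (=KM), 200mM KPO4; cpd 10 min RT; NADPH regen, 60 min RT; stop w/ detection buffer, 20 min; luminescence. Normalized to 57 uM ketoconazole.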
# [2] = qHTS Assay for Identification of Small Molecule Agonists for Thrombopoietin (TPO) Signaling Pathway (AID 917)
# How it was run: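 Luminescence from a Glycoprotein IIb promoter–driven luciferase reporter served as read-out in murine Ba/F3 cells carrying the human TPO receptor. Cells, deprived of IL-3 overnight, received compounds with 26 pM TPO and were incubated 24 hrs at 37 C.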
# [3] = molecular target: Cytochrome P450 2D6 (Homo sapiens) (UniProt P10635); test: qHTS Assay for Inhibitors and Substrates of Cytochrome P450 2D6 (AID 891);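 also: luciferin methyl ether substrate demethylated by CYP2D6 with NADPH regeneration; nearly all actives have a fitted effect of over 60% in size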
# How it was run: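 Human CYP2D6 (5 nM) with 30 uM Luciferin-ME EGE (at Km) in 100 mM KPO4, compound preincubated 10 min, then NADPH regeneration system for 60 min at room temperature. Luciferin read by luminescence; normalized to 1.43 uM quinidine.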
# [4] = qHTS Assay for Identification of Small Molecule Agonists for Hypoxia Response Element Signaling Pathway (AID 914; active = well fitted activation curve with a large enough effect in the signal ratio, with a control signal flat, not every such curve was filed as active; the % refers to the signal ratio); settings: ME-180 (cervical carcinoma) HRE-bla reporter, beta-lactamase ratio, CoCl2, 17 h; active compounds read high
# How it was run: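 Compounds in a titration series were added to ME-180 reporter cells alongside an EC50 level of CoCl2. After 17 hours, beta-lactamase activity was read as the 460nm/530nm emission ratio of CCF4, giving AC50 values.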
# Chain of Cytochrome P450 2D6 (Homo sapiens) (P10635 whole entry, looked up): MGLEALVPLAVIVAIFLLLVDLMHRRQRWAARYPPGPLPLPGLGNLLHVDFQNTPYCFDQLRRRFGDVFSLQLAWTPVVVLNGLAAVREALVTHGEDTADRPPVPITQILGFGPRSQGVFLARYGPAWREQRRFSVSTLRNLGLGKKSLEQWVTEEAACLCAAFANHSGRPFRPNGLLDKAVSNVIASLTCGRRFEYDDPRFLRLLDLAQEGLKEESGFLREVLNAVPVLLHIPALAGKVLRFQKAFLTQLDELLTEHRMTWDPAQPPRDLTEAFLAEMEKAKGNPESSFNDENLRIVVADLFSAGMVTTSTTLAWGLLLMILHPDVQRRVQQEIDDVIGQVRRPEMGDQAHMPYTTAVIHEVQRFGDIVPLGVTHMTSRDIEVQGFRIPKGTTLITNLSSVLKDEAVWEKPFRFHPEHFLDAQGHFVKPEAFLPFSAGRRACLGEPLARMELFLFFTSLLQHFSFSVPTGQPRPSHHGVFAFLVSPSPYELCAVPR
# Chain of Cytochrome P450 3A4 (Homo sapiens) (P08684 whole entry, looked up): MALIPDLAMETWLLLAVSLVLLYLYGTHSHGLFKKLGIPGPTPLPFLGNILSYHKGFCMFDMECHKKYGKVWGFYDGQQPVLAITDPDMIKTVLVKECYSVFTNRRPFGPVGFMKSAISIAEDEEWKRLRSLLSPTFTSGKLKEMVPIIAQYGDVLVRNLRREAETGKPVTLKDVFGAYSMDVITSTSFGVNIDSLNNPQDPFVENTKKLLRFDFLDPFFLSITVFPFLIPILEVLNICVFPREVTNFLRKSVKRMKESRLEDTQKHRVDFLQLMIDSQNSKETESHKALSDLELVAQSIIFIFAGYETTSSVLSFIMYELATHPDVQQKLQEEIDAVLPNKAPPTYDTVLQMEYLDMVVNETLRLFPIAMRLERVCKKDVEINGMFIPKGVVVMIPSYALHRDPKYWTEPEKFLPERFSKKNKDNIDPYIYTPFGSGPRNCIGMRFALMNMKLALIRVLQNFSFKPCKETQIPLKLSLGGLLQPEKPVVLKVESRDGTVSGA
compound,measurement,setting,value
CC(Cc1ccc(O)c(O)c1)C(C)Cc1ccc(O)c(O)c1 (stereo not drawn),outcome,[1],inactive
COc1ccc(CCNC[C@H](O)c2ccc(O)cc2)cc1OC,outcome,[1],inactive
same,outcome,[2],inactive
O=C(O)CCC(=O)C(=O)O,"activity change, negative = inhibition",[3],16.8% [at 11.4 µM]
CN=C(NC#N)Nc1ccc(C2=NNC(=O)C[C@@H]2C)cc1,Potency,[3],inactive
same,activation,[4],1.72%
same,outcome,[2],inactive
Cc1onc(-c2ccccc2)c1C(=O)N[C@@H]1C(=O)N2[C@@H]1SC(C)(C)[C@@H]2C(=O)O,activation,[4],-2.15%
